This is an account of results in PubChem BioAssay AID902 (National Center for Advancing Translational Sciences (NCATS), 2007).

The structures appear in SMILES notation. Out of some 130,000 compounds screened, about 1,900 (1.5%) were called active. Entries that show only a call come without a potency. Another 5% or so got no clear call; they are omitted. The call rests on the fitted dose curve; in most records, active means well fitted cell-killing curve with a large enough effect; inconclusive means small, poorly fitted or top-dose-only effect; inactive means no such curve, though single readings can be large or run the other way. This excerpt belongs to a sample that is enriched for actives.
Potency means the concentration at half of the fitted maximal effect.

This experiment is described as follows: qHTS Screen for Compounds that Selectively Target Cancer Cells with p53 Mutations: Cytotoxicity of p53ts Cells at the Nonpermissive Temperature. Further: nearly all actives have a fitted effect of over 55% in size. The conditions noted are these: H1299-p53A138V viability at 39C, ATP luminescence, 24 h; series mostly up to 46.1 µM.
Consider `CCOc1ccc(CNC(=O)C2CCCN(S(=O)(=O)N(CC)c3ccc(OCC)cc3)C2)cc1` (stereo unspecified), for which the Potency result was “inactive”. With `Cn1c(=NC(=O)c2cnccn2)sc2ccccc21`, the Potency is 10 µM (active).

For the compound `COc1ccc(CNC(=O)c2cc3c(-c4ccccc4F)nn(C)c3s2)c(OC)c1`, the Potency result was “inactive”. As to `Clc1ccccc1CSc1nncn2c1cc1occc12`, the Potency entry is “inactive”. Take `COc1ccc(C2C(C#N)=C(N)Oc3n[nH]c(C)c32)cc1CN1CCN(c2ccc(F)cc2)CC1` (stereo unspecified): the Potency result is “inactive”.

`Cc1ccccc1NC(=O)c1ccccc1`: the Potency entry is “inactive”. For `COc1ccc2cc(-c3nc(Cl)c4c5c(sc4n3)CC(C)CC5)c(=O)oc2c1` (stereo unspecified), the Potency result was “inactive”. For `O=C(NCCS(=O)(=O)N1CCN(c2ccc(F)cc2)CC1)c1ccccc1Br` the value was “inactive”; for `COc1ccc(Nc2cc(C(=O)NCCCN(C)c3ccccc3)c3ccccc3n2)c(OC)c1`, “inactive”. As for `COc1ccc(NC(=O)c2c(C)oc3c2CCCC3)cc1`, the Potency entry is “inactive”.

As to `COc1ccc(CC(=O)NCCc2sc3nc(-c4ccc(OC)cc4)nn3c2C)cc1`, the Potency result is “inactive”. For `CC(C)c1nc(-c2ccccn2)no1` the value was “inactive”; for `COc1ccccc1C(=O)Nc1c(C(=O)N(C)Cc2ccccc2)sc2nc(C)c(Cl)c(C)c12`, “inactive”.

For `Cc1ccc(S(=O)(=O)/N=C(/Nc2ccccn2)c2ccc(Cl)cc2)cc1`, the Potency entry was “inactive”. Then `Cc1ccc(C)c(N2CCN(CCCNC(=O)Nc3ccc(Cl)cc3)CC2)c1`, with 10 µM (active); and `Cc1nc2ccn(Cc3cccs3)c(=O)c2cc1C(=O)NCc1ccc(Cl)cc1`, with “inactive”. For `Cc1ccc(C(=O)Nc2ccc(OCc3cc(=O)n4c5c(sc4n3)CCCC5)cc2)cc1`, the Potency result was “inactive”.

On to `COc1ccc(NS(=O)(=O)c2cc3c4c(c2)CC(=O)N4CCC3)cc1Cl`, for which the Potency entry is “inactive”. Then `CN(c1nc2ccccc2n2c(-c3ccco3)nnc12)S(=O)(=O)c1ccccc1`, with “inactive”; and `NC(=O)CSc1oc(-c2cccs2)nc1S(=O)(=O)c1ccccc1`, with “inactive”. For `O=C(O)c1ccc(NC(=O)c2cccs2)cc1` the value was “inactive”; for `Cc1cc(F)ccc1NS(=O)(=O)c1ccc(-n2cccn2)cc1`, “inactive”; for `COc1ccc(C(=O)Nc2onc3c2CCCC3)cc1`, 10 µM (active). For `O=C(/C=C/c1cn(CC(O)CN2CCc3ccccc32)c2ccccc12)c1ccc(Br)cc1` (stereo unspecified) the value was “inactive”; for `CCc1ccc(NC(=O)CCS(=O)(=O)c2cc3c(cc2Cl)NC(=O)CO3)cc1`, “inactive”; for `CCOC(=O)c1scc(-c2ccccc2)c1S(=O)(=O)Nc1ccccc1F`, “inactive”. For the compound `CC(C)(C)NC(=O)CSc1nc(-c2ccc(F)cc2)cc(C(F)(F)F)n1`, the Potency entry was “inactive”. Turning to `COc1ccccc1C(=O)Nc1c(C(=O)Nc2ccc(C)cc2)oc2ccccc12`, the Potency entry was “inactive”.

Take `Cc1cccc(N2CCN(C(=O)c3oc(=O)c4ccccc4c3-c3ccccc3)CC2)c1C`: the Potency entry is “inactive”. Turning to `Cc1cccc(Cn2c(SCc3ccc(C(=O)N4CCC(C)CC4)cc3)nc3ccncc32)c1`, the Potency result is “inactive”.

As to `NC(=O)c1ccccc1NC(=O)c1ccccc1F`, the Potency result is “inactive”.

Turning to `c1ccc(-n2ncc3c2ncn2c(C4CCCCC4)nnc32)cc1`, the Potency result was “inactive”.

Regarding `O=C(CN1CCCCCC1)N1c2ccccc2Sc2ccc(C(F)(F)F)cc21`, the Potency result was “inactive”. For the compound `CC1CCc2noc(NC(=O)c3ccc([N+](=O)[O-])cc3)c2C1` (stereo unspecified), the Potency result was “inactive”. For `CN(C)c1ccc(-c2nc(NCCN3CCOCC3)c3ccccc3n2)cc1`, the Potency is 12.6 µM (active). Then `Cc1ccc(C)c2sc(NC(=O)c3ccc(S(=O)(=O)N4CCCC4)cc3)nc12`, with “inactive”; and `CCC1CCCCN1S(=O)(=O)c1ccc(NC(=O)c2cc(=O)c3ccccc3o2)cc1` (stereo unspecified), with “inactive”. Regarding `COc1ccc(OC)c(CCNC(=O)CCCn2c(=O)c3cccn3c3cccnc32)c1`, the Potency entry is “inactive”.

Regarding `Cc1ccc2cc3cc(C(=O)N4CCCCCC4)oc3nc2c1`, the Potency was 15.8 µM (active). Turning to `COC(=O)c1ccccc1NS(=O)(=O)c1ccc2c(c1)CCCN2C(C)=O`, the Potency result is “inactive”. As to `O=C(Cn1c(=O)sc2ccccc21)Nc1nc2c(s1)CCCC2`, the Potency entry is “inactive”. With `COc1ccccc1CNC(=O)CCCn1c(=O)c2ccccc2n(CC(=O)Nc2ccc(C)cc2Cl)c1=O`, the Potency result was “inactive”. For `CC(C)CC(=O)NCC(c1ccc2c(c1)OCO2)N1CCN(c2ccc(F)cc2)CC1` (stereo unspecified), the Potency entry was “inactive”.

For the compound `CCOc1ccc(NC(=O)Cn2c(=O)n(CCCC(=O)NCc3ccc4c(c3)OCO4)c(=O)c3ccccc32)cc1`, the Potency result is “inactive”. Take `CNC(=O)CN1C(=O)c2ccccc2S1(=O)=O`: the Potency entry was “inactive”. For `O=C(Nc1cccnc1)c1noc2c1CCCCC2` the value was 12.6 µM (active); for `COc1ccc(-c2nc(S(=O)(=O)c3ccccc3)c(N3CCCCC3)o2)cc1`, “inactive”.

With `CCOc1cccc(NC(=O)CSc2ncc(-c3ccc(Cl)cc3)[nH]2)c1`, the Potency is 20 µM (active).

As to `CCN(CC)S(=O)(=O)c1cc(C(=O)Nc2ccccn2)ccc1C`, the Potency is 12.6 µM (active). As for `Cc1oc2ccc(O)c(CN3CCCCC3)c2c1C(=O)Nc1cccc(C(F)(F)F)c1`, the Potency is 12.6 µM (active).

Regarding `Cc1ccccc1-c1nc(CS(=O)(=O)CC(=O)NC(C)c2ccccc2)c(C)o1` (stereo unspecified), the Potency entry was “inactive”.

For `c1ccc(Nc2nc(-c3ccncc3)cs2)nc1`, the Potency entry was “inactive”. For the compound `Cn1c(=O)c(C(=O)Nc2ncccn2)c(O)c2ccccc21`, the Potency is 12.6 µM (active). Turning to `CC(=O)Nc1ccc(S(=O)(=O)N2CCN(C(=O)c3ccccc3F)CC2)cc1`, the Potency result was “inactive”. As to `Cc1ccc(N2CCN(C(=O)CCc3c(C)nc4c(c3C)c(=O)n(C)c(=O)n4C)CC2)c(C)c1`, the Potency entry was “inactive”. In the case of `CCCC(=O)N1c2ccc(-c3csc(N)n3)cc2CC1C` (stereo unspecified), the Potency was 12.6 µM (active). On to `Cc1nc(-c2ccc(NC(=O)c3cccs3)cc2)cs1`, for which the Potency was 2.51 µM (active). For `CC(C)S(=O)(=O)c1oc(-c2ccc(F)cc2)nc1S(=O)(=O)c1ccc(F)cc1`, the Potency was 3.16 µM (active). On to `Cc1cccc(NC(=O)CSc2ncc(-c3ccccc3)[nH]2)c1C`, for which the Potency result was “inactive”. With `COC(=O)c1sc2ncccc2c1-n1c(C)ccc1C`, the Potency entry was “inactive”.

With `O=C(Nc1nc2c(s1)CCCC2)c1ccccc1F`, the Potency was 10 µM (active). For `c1csc(-c2nc(-c3ccncc3)no2)c1` the value was “inactive”; for `Cc1ccc(Nc2ccc3cc(S(=O)(=O)N4CCCCC4)ccc3n2)cc1F`, “inactive”. On to `CCCc1nn2c(=O)cc(COC(=O)c3ccc(NC(=O)COc4ccc(F)cc4)cc3)nc2s1`, for which the Potency result is “inactive”. Take `CNC(=O)CN1C(=O)c2cccnc2Sc2ccccc21`: the Potency result was “inactive”. In the case of `c1ccc(-n2ncc(-c3nn[nH]n3)n2)cc1`, the Potency entry was “inactive”. Then `CCOc1ccc(OCC)c(NS(=O)(=O)c2ccc3[nH]c(=O)ccc3c2)c1`, with “inactive”. Take `CCOC(=O)c1cccc(NC(=O)c2cc(CN3CCCC3)on2)c1`: the Potency entry was “inactive”. Then `COc1ccccc1-n1nnnc1S(=O)(=O)Cc1ccc(Cl)cc1`, with 6.31 µM (active).

Regarding `COc1cccc(C(=O)N(Cc2cccc(Cl)c2)Cc2ccco2)c1`, the Potency result was “inactive”. With `CCc1ccc(-n2nnc(-c3nc(-c4ccccc4)no3)c2C)cc1`, the Potency entry is “inactive”. `Cc1ccccc1-c1nc(CS(=O)(=O)CC(=O)N2CCc3ccccc3C2)c(C)o1`: the Potency result is “inactive”. For `CC1(C)N=C(SCc2ccccc2Cl)c2ccccc2N1`, the Potency entry is “inactive”. Regarding `Cc1cccc(NC(=O)c2cc(S(=O)(=O)N3CCC4(CC3)OCCO4)ccc2F)c1`, the Potency entry was “inactive”. Regarding `COc1ccccc1CNc1ncnc2ccc(-c3ccc4c(c3)OCO4)cc12`, the Potency entry was “inactive”. As for `COC(=O)c1sc(NC(=O)c2ccc(OC)cc2OC)nc1C`, the Potency was 0.316 µM (active). Then `CCc1ccc(CNC(=O)c2cc3cc4ccc(OC)cc4nc3o2)cc1`, with “inactive”; and `CCOC(=O)c1ccccc1NS(=O)(=O)c1ccc(OC)cc1`, with “inactive”; and `CCCCOc1ccc(Cn2c(=O)oc3ccc(C)cc32)cc1OC`, with “inactive”.

As to `CCN(c1ncnc2c1cnn2-c1ccc(C)cc1)C1CCCCC1`, the Potency was 20 µM (active).

For `CSc1nn(Cc2cccc(C)c2)c(N)c1S(=O)(=O)c1ccccc1`, the Potency result is “inactive”. For `CCCCN1C(=O)c2[nH]nc(-c3ccccc3O)c2C1c1cccc(OCc2ccccc2)c1` (stereo unspecified), the Potency was 25.1 µM (active).

For the compound `O=C(COc1ccccc1F)Nc1ccc(C(=O)OCc2cc(=O)n3nc(C4CC4)sc3n2)cc1`, the Potency entry is “inactive”. As for `Cc1ccc(NC(=O)Cn2c(=O)n(-c3ccccc3)c(=O)c3c4c(sc32)CCCC4)cc1`, the Potency was 12.6 µM (active). For the compound `Cc1csc(-c2nc3ccccc3n2C)n1`, the Potency is 25.1 µM (active). For `Cc1cn(C)c(CC(=O)NCc2ccc(Cl)cc2)c1C(=O)O` the value was “inactive”.

Regarding `COc1ccc(OCCn2cc(C(=O)C3CCCCC3)c3ccccc32)cc1`, the Potency entry was “inactive”. As to `CCOC(=O)C1CCN(c2csc3ccc(C)cc3c2=O)CC1`, the Potency entry is “inactive”.

As for `CC(C)c1ccc(-c2nn[nH]n2)cc1`, the Potency was 12.6 µM (active). For the compound `Cc1cccc(OCCSc2nc3ccccc3n2CC(=O)N2CCCCC2)c1C`, the Potency entry is “inactive”. Regarding `CCOC(=O)c1cccc(NC(=O)C(Cc2ccccc2)NS(=O)(=O)c2cccc3nsnc23)c1` (stereo unspecified), the Potency result was “inactive”. Regarding `CCN(C(=O)Cn1cnc2sc(C)c(S(=O)(=O)N3CCN(c4ncccn4)CC3)c2c1=O)c1ccccc1F`, the Potency entry was “inactive”. Turning to `COC(=O)c1sc(NC(=O)c2csc3c2CCCC3)nc1C`, the Potency result was “inactive”.

For `CCC(=O)N1c2ccc(S(=O)(=O)CCC(=O)N3CCN(c4ccccc4)CC3)cc2CC1C` (stereo unspecified), the Potency entry is “inactive”.

For `O=C(c1cc(-c2ccc(F)cc2)on1)N1CCN(c2ccc(F)cc2)CC1`, the Potency entry is “inactive”. For `CCOC(=O)CNC(=O)c1cc2c(=O)n3cccc(C)c3nc2s1`, the Potency entry was “inactive”. For `O=C(CSc1nnc(-c2ccccc2F)o1)Nc1cccc(C(F)(F)F)c1` the value was “inactive”.

For `CCOc1ccc(CCNC(=O)c2ccc3c(c2)sc2nc(-c4ccc(F)cc4)cn23)cc1OCC`, the Potency result is “inactive”.

In the case of `O=c1oc2cc(O)ccc2cc1-c1ccc(F)cc1`, the Potency entry is “inactive”. On to `Cc1cccc(-c2nc(SCC(=O)Nc3cc(C)on3)c3c(=O)n(C)c(=O)n(C)c3n2)c1`, for which the Potency result was “inactive”.

On to `Cc1nn2c(=O)cc(COC(=O)c3ccccc3NC(=O)COc3ccccc3C)nc2s1`, for which the Potency result is “inactive”. Take `CCC(=O)N1c2ccccc2CC1C(=O)N1CCN(c2ccccc2)CC1` (stereo unspecified): the Potency entry is “inactive”. Take `CCOC(=O)c1c(S(=O)(=O)N2CCC(C(=O)NCc3ccccc3OC)CC2)c(C)n(C)c1C`: the Potency result was “inactive”. With `c1ccc(Nc2n[nH]nc2-c2ccccc2)cc1`, the Potency entry was “inactive”.

On to `CCOc1cc(C(=O)Nc2ncccn2)cc(OCC)c1OCC`, for which the Potency result was “inactive”. On to `CCN(CC)S(=O)(=O)c1cccc(C(=O)Nc2ccccc2)c1`, for which the Potency result was “inactive”.
